These results are taken from PubChem BioAssay (NCI).

Compounds without any hit were thinned out: in the full panel of roughly 83,000, 20% have a hit.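 Each cell line was grown in a 96-well plate and treated with one concentration of compound for 48 hours. Values below 10 were considered active.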 A number with no mark means an inactive call. Active and inactive are the calls of the source.

Test systems include HOP-92 NSCLC; 786-0 renal; MALME-3M melanoma; RXF 393 renal; EKVX NSCLC; SN12C renal; TK-10 renal; A498 renal; CCRF-CEM leukemia; RPMI-8226 leukemia; OVCAR-8 ovarian; OVCAR-5 ovarian; OVCAR-4 ovarian; SK-OV-3 ovarian; IGROV1 ovarian; NCI/ADR-RES ovarian; T-47D breast; MDA-MB-435 melanoma; MCF7 breast; HCT-116 colon.
Common to all, as to assay: NCI-60 one-dose screen, 48 h (100 = growth as untreated, 0 = no growth, -100 = all killed)
Conditions in all cases: 10 µM

As for `O=C(/C=C/c1ccc(Cl)cc1)c1nc2ccccc2n1Cc1ccc(Br)cc1`, the growth in the experiment on HOP-92 NSCLC is 40.2%; with 786-0 renal it was 38.9%; in the experiment with MALME-3M melanoma, 71.5%; with RXF 393 renal it was 37.6%; in the experiment on EKVX NSCLC, 39.9%; in the experiment on SN12C renal, 52.9%. The growth in the experiment on TK-10 renal was 93.7%; with A498 renal it was 115%; in the experiment with CCRF-CEM leukemia it was -10.9% (active); with RPMI-8226 leukemia, -13.4% (active); with OVCAR-8 ovarian, 66%; with OVCAR-5 ovarian, 89.9%. Further, the growth in the experiment with OVCAR-4 ovarian was 68.5%; in the experiment on SK-OV-3 ovarian, 94.7%; in the experiment on IGROV1 ovarian, 52.4%; in the experiment on NCI/ADR-RES ovarian, 62.6%; in the experiment on T-47D breast, 28%; in the experiment on MDA-MB-435 melanoma, 54.2%. Also, the growth in the experiment with MCF7 breast is 9.41% (active); in the experiment with HCT-116 colon, 33.1%.

For the compound `CC12OOC(C)(OO1)C2CCC(=O)OCCNc1ccnc2cc(Cl)ccc12` (centres undefined), the growth is -27.2% (active) with HOP-92 NSCLC; -29.3% (active) with 786-0 renal; -73% (active) in the experiment on MALME-3M melanoma; -15.7% (active) in the experiment with RXF 393 renal; -60.6% (active) in the experiment on EKVX NSCLC; 84.3% with SN12C renal. Besides, the growth was 66.3% with TK-10 renal; 109% in the experiment with A498 renal; 9.26% (active) with CCRF-CEM leukemia; 8.42% (active) in the experiment with RPMI-8226 leukemia; 68% in the experiment with OVCAR-8 ovarian; 94.7% in the experiment on OVCAR-5 ovarian. Further, the growth is -39.8% (active) in the experiment on OVCAR-4 ovarian; 95.9% with SK-OV-3 ovarian; 39.7% in the experiment with IGROV1 ovarian; 53.2% in the experiment with NCI/ADR-RES ovarian; 16.5% in the experiment on T-47D breast; 31.3% in the experiment on MDA-MB-435 melanoma. In addition, the growth in the experiment on MCF7 breast was 24.2%; in the experiment on HCT-116 colon it was 0.954% (active).

As for `COC(=O)CCn1c(-c2ccc(-n3cc(-c4ccc(O[C@H]5O[C@@H]6OC7(C)CC[C@H]8[C@H](C)CC[C@@H]([C@H]5C)[C@@]68OO7)cc4)nn3)cc2)nc2ccccc21`, the growth was 1.85% (active) in the experiment on HOP-92 NSCLC; 32.3% in the experiment on 786-0 renal; 0.0576% (active) with MALME-3M melanoma; 37.3% in the experiment with RXF 393 renal; 23.5% in the experiment with EKVX NSCLC; 16.3% in the experiment with SN12C renal. Besides, the growth with TK-10 renal is 30.4%; with A498 renal, 74.4%; in the experiment on CCRF-CEM leukemia it was 28.1%; in the experiment with RPMI-8226 leukemia, 20.3%; in the experiment on OVCAR-8 ovarian it was 9.58% (active); in the experiment on OVCAR-5 ovarian, 36.6%. Moreover, the growth is 34.2% in the experiment on OVCAR-4 ovarian; 33.1% with SK-OV-3 ovarian; 21.7% in the experiment with IGROV1 ovarian; 16.2% in the experiment on NCI/ADR-RES ovarian; 14.9% with T-47D breast; 24.5% in the experiment on MDA-MB-435 melanoma. Besides, the growth in the experiment with MCF7 breast is 11.1%; with HCT-116 colon, 11.6%.

Take `O=C(/C=C/c1cccc(Br)c1)c1nc2ccccc2n1Cc1ccc(F)cc1`: the growth with HOP-92 NSCLC is 19.3%; with 786-0 renal it was 12.5%; in the experiment with MALME-3M melanoma it was 50.5%; in the experiment on RXF 393 renal it was 6.83% (active); with EKVX NSCLC it was 20.1%; in the experiment on SN12C renal, 47.3%. Moreover, the growth is 80.2% in the experiment with TK-10 renal; 116% with A498 renal; -18.8% (active) with CCRF-CEM leukemia; -24.7% (active) in the experiment with RPMI-8226 leukemia; 28.2% in the experiment with OVCAR-8 ovarian; 53.7% in the experiment on OVCAR-5 ovarian. For the same compound, the growth was 54.8% with OVCAR-4 ovarian; 81.2% in the experiment on SK-OV-3 ovarian; 40.4% with IGROV1 ovarian; 8.54% (active) in the experiment with NCI/ADR-RES ovarian; 17.9% in the experiment with T-47D breast; 11.6% in the experiment on MDA-MB-435 melanoma. In addition, the growth with MCF7 breast is 8.41% (active); with HCT-116 colon, -41.1% (active).

Regarding `CCOP(=O)(OCC)C(NC(C)=O)C(=O)SCCN` (centres undefined), the growth is 108% with HOP-92 NSCLC; 103% with 786-0 renal; 105% in the experiment on MALME-3M melanoma; 100% in the experiment on EKVX NSCLC; 97.9% with SN12C renal; 99.5% in the experiment with TK-10 renal. The growth with A498 renal was 91.7%; with CCRF-CEM leukemia it was 100%; with RPMI-8226 leukemia, 109%; in the experiment with OVCAR-8 ovarian, 109%; in the experiment with OVCAR-5 ovarian it was 104%; in the experiment with OVCAR-4 ovarian, 110%. For the same compound, the growth in the experiment with SK-OV-3 ovarian is 117%; in the experiment with IGROV1 ovarian it was 110%; in the experiment on NCI/ADR-RES ovarian, 105%; in the experiment with T-47D breast it was 99.6%; in the experiment on MDA-MB-435 melanoma, 111%; in the experiment on MCF7 breast, 95.5%. Besides, the growth in the experiment with HCT-116 colon was 111%.

Consider `Cc1ccc2[nH]c(=S)n(-c3ccc(F)cc3)c(=O)c2c1`, for which the growth in the experiment on HOP-92 NSCLC was 77.2%; in the experiment with 786-0 renal it was 91.4%; with MALME-3M melanoma it was 96.4%; in the experiment on RXF 393 renal, 98.2%; with EKVX NSCLC, 95.1%; in the experiment on SN12C renal it was 92.2%. Also, the growth with TK-10 renal was 102%; in the experiment on A498 renal, 98.3%; in the experiment on CCRF-CEM leukemia, 86.3%; in the experiment with RPMI-8226 leukemia it was 91.5%; with OVCAR-8 ovarian, 103%; with OVCAR-5 ovarian it was 106%. In addition, the growth was 104% in the experiment with OVCAR-4 ovarian; 122% in the experiment on SK-OV-3 ovarian; 106% in the experiment with IGROV1 ovarian; 103% in the experiment on NCI/ADR-RES ovarian; 93.5% with T-47D breast; 104% in the experiment with MDA-MB-435 melanoma. Moreover, the growth was 95% in the experiment with MCF7 breast and 96.3% in the experiment with HCT-116 colon.

Consider `C[C@H]1[C@H](OC(=O)CCC(=O)N(CCCc2cn(-c3ccc([N+](=O)[O-])cc3)nn2)CCNc2ccnc3cc(Cl)ccc23)O[C@@H]2OC3(C)CC[C@H]4[C@H](C)CC[C@@H]1[C@@]24OO3`, for which the growth was 24.9% in the experiment with HOP-92 NSCLC; 47.1% in the experiment with 786-0 renal; 47.5% in the experiment with MALME-3M melanoma; 26.1% with RXF 393 renal; 46.8% with EKVX NSCLC; 54.9% with SN12C renal. In addition, the growth was 51.2% in the experiment on TK-10 renal; 116% in the experiment with A498 renal; 26.3% in the experiment with CCRF-CEM leukemia; 28.7% in the experiment with RPMI-8226 leukemia; 23.7% in the experiment with OVCAR-8 ovarian; 54.3% in the experiment on OVCAR-5 ovarian. The growth in the experiment with OVCAR-4 ovarian was 41.8%; in the experiment on SK-OV-3 ovarian, 98.2%; with IGROV1 ovarian, 44.9%; in the experiment on NCI/ADR-RES ovarian, 30.6%; in the experiment on T-47D breast it was 37.1%; in the experiment on MDA-MB-435 melanoma it was 31.5%. The figures for the growth in the experiment on MCF7 breast and with HCT-116 colon were 10.4% and 31.1%, respectively.

As for `O=C(/C=C/c1ccc(Cl)cc1Cl)c1nc2ccccc2n1Cc1ccc(Br)cc1`, the growth was 65.8% in the experiment with HOP-92 NSCLC; 32.6% with 786-0 renal; 84% in the experiment on MALME-3M melanoma; 58.2% in the experiment on RXF 393 renal; 61.6% in the experiment on EKVX NSCLC; 75.7% in the experiment with SN12C renal. In addition, the growth in the experiment with TK-10 renal was 99.8%; with A498 renal, 103%; in the experiment on CCRF-CEM leukemia, 5.89% (active); in the experiment with RPMI-8226 leukemia it was 2.18% (active); in the experiment on OVCAR-8 ovarian it was 80.6%; with OVCAR-5 ovarian, 98%. Also, the growth with OVCAR-4 ovarian is 73.7%; with SK-OV-3 ovarian it was 92.9%; in the experiment with IGROV1 ovarian, 68.4%; in the experiment on NCI/ADR-RES ovarian it was 82.1%; in the experiment with T-47D breast it was 44.4%; in the experiment with MDA-MB-435 melanoma, 79.2%. For the same compound, the growth with MCF7 breast is 17.1%; in the experiment on HCT-116 colon, 25.8%.
